Assay outcomes from PubChem BioAssay.
zVAD death inh = inhibitors of zVAD-triggered necroptosis, primary screen, L929 cells | L929 zVAD necroptosis rescue, ATP luminescence, 24 h; with zVAD 60 µM | viability rescue, % at 10 µM | 220,000 compounds, 0.38% hits;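 active = activation, scaled between plate controls, above about 75%, limit read from the data; inactive = activation under that limit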;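 note: 0% = zVAD with DMSO and 100% = DMSO alone without zVAD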
Bim-Mcl-1 = inhibitors of Bim peptide binding to Mcl-1, primary screen, biochemical, bead-based flow cytometry, multiplex; Induced myeloid leukemia cell differentiation protein Mcl-1 (Homo sapiens), Q07820; Bim peptide-Mcl-1 binding; inhibition, % at 10 µM; 190,000 compounds, 0.1% hits; AID 1009, 2008; in the data active = inhibition above about 40%;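 note: 0% = no compound tracer wells and 100% = peptide blocker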
Target sequence (Q07820 whole entry, looked up): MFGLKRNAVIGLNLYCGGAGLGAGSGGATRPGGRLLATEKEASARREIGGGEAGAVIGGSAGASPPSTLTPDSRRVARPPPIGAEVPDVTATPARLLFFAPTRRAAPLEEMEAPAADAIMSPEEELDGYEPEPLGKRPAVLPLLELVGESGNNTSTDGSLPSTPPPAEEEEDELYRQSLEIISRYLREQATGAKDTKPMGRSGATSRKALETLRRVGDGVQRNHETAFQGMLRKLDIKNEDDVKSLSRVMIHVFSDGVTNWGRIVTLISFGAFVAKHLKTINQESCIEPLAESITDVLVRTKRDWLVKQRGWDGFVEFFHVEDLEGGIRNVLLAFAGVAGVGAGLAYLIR
TNF necrop inh = inhibitors of TNF-alpha triggered necroptosis, primary screen, cell-based, Jurkat FADD-/-, single concentration | Jurkat FADD-/- TNF necroptosis rescue, ATP luminescence, 24 h; 0 = TNF only, 100 = no-TNF cells | 220,000 compounds, 0.068% hits | activation (protection from cell death), % at 10 µM;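 active = activation, meaning protection from cell death, of at least 50% relative to plate controls; inactive = activation below 50%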;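 note: necroptosis triggered by 40 ng/mL TNF-alpha added together with compound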
Mcl1 Bid PPI = Mcl-1/Bid binding inhibitors, primary screen, biochemical, TR-FRET, 1536-well; TR-FRET Mcl-1/Bid-Dy647 peptide binding; inhibition, % at 21.7 µM; 220,000 compounds, 0.97% hits;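 active = compounds that cut the binding signal by more than half at the single screening dose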;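 note: His-tagged Mcl-1 with europium anti-His antibody binding Bid BH3 peptide; 0% = Mcl-1 plus peptide wells and 100% = peptide-only wells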
MCL1-BIM inh = inhibitors of MCL1 binding to BIM-BH3, primary screen, biochemical, fluorescence polarization; Induced myeloid leukemia cell differentiation protein Mcl-1 (Homo sapiens), Q07820; GST-MCL1 / FITC-Bim-BH3 fluorescence polarization; inhibition, % at 10.9 µM; 320,000 compounds, 0.68% hits; AID 2057, 2009;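 active = inhibition above the mean inhibition of all tested compounds plus 3 SD, set per campaign, cut at about 40% in these data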;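 note: 0% = DMSO wells and 100% = unlabeled Bim-BH3 peptide control; higher means more loss of mP so more displacement of Bim peptide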
Mcl1 Noxa PPI = Mcl-1/Noxa binding inhibitors, primary screen, biochemical, TR-FRET, 1536-well; AID 1022, 2008; inhibition, % at 21.7 µM; TR-FRET Mcl-1/Noxa peptide binding, 2 h; Induced myeloid leukemia cell differentiation protein Mcl-1 (Homo sapiens), Q07820; 220,000 compounds, 1.5% hits;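 active = compounds that cut the protein-peptide binding signal by more than 50% relative to plate controls in a single-dose test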;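 note: His-tagged Mcl-1 with rhodamine Noxa BH3 peptide and terbium anti-His antibody; 0% = Mcl-1 plus Noxa peptide wells and 100% = peptide-only wells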
zVAD necrop conf = inhibitors of zVAD-triggered necroptosis in L929, confirmation, L929 cells, duplicate runs; shares compounds with zVAD death inh; L929 zVAD-induced necroptosis rescue, ATP luminescence, 24 h; activation (protection from necroptosis), % at 10 µM; 760 compounds, 16% hits; AID 463117, 2010;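 active = mean protection from necroptosis of at least 50% over duplicate tests; inactive = mean protection below 50%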;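 note: 0% = cells with zVAD alone and 100% = vehicle cells without zVAD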
* hit, by the source's call; / = not tested or not shown. Shown are actives, neighbours in structure and some others; about 2.4% of the full set was active somewhere.

SMILES	zVAD death inh	Bim-Mcl-1	TNF necrop inh	Mcl1 Bid PPI	MCL1-BIM inh	Mcl1 Noxa PPI	zVAD necrop conf
CSc1cccc(NC(=O)c2c(Cl)cnn2C)c1	-0.7	-3.0	-2.2	-6.4	4.5	-3.4	/
CC(C)NC(=S)N=Nc1c(O)[nH]c2ccc([N+](=O)[O-])cc12	-1.1	5.0	-3.4	-65.0	8.4	47.4	/
O=S(=O)(CC(CN1CCCCC1)N1CCCCC1)c1ccc2ccccc2c1 (stereo not given)	76.5*	0.0	-4.7	-28.4	/	9.9	1.7
COCCN(C(=O)COC(=O)C1CCC(C(C)(C)C)CC1)c1c(N)n(Cc2ccccc2)c(=O)[nH]c1=O (stereo not given)	/	/	/	/	-17.2	/	/
Cc1ccnc(NC(=O)c2ccc(NS(=O)(=O)/C=C/c3ccccc3)cc2)c1	/	/	/	/	-6.2	/	/
CCCCn1c(N)c(N(CCOC)C(=O)c2ccc(C)c(S(=O)(=O)N3CCCCC3)c2)c(=O)[nH]c1=O	/	/	/	/	-1.6	/	/
O=C(Oc1c(-c2ccccc2)oc2ccccc2c1=O)c1ccccc1	79.4*	-1.0	-8.5	-13.8	-1.5	4.3	1.7
Cc1ccccc1Oc1cc(-n2ncc(Cl)c(Cl)c2=O)ncn1	84.9*	-1.0	-13.6	-17.4	-0.9	-5.0	2.7
C/C=C/c1ccc(OCCCNC2CCCC2)c(OC)c1	-0.6	0.0	1.0	31.0	9.8	9.3	/
COc1ccccc1Cc1nnc(NC(=O)C2CCN(C(=O)c3ccco3)CC2)s1	/	/	/	/	16.6	/	/
Cc1ccc(NC(=O)CCNS(=O)(=O)c2ccc3c(c2)CCC(=O)N3)cc1C	/	/	/	/	-4.9	/	/
O=C(COc1ccccc1)Nc1ccc2[nH]c(=O)[nH]c2c1	76.5*	-1.0	-1.6	-33.9	-1.8	18.5	1.9
Cc1cc(/C=C(/C#N)c2nc3ccccc3[nH]2)c(C)n1-c1cccc([N+](=O)[O-])c1	4.0	1.0	-2.0	-70.9	4.2	13.0	/
COCCCNC(=O)c1ccc(CS(=O)(=O)Cc2cccc(C)c2)o1	1.0	0.0	-0.4	-1.3	1.2	11.2	/
Cc1ccc(C(=O)NC(=S)Nc2ccc(-c3ccc(CO)o3)cc2)cc1	-0.8	-1.0	-0.1	13.1	16.8	25.6	/
Cc1ccc(NC(=O)Nc2cccnc2)cc1NC(=O)Nc1cccnc1	77.3*	/	-10.7	-30.9	-11.8	-10.7	5.6
O=C(Nc1ccccc1)Nc1nccs1	84.6*	-2.0	7.2	-12.9	1.3	-13.9	7.9
CC(=O)c1c(C)[nH]c(C(=O)OCC(=O)Nc2ccc(Cl)c(S(=O)(=O)N(C)C)c2)c1C	79.7*	/	-7.0	-5.5	-2.3	7.1	2.8
O=C(CCC(=O)N1CCN(C(=O)c2ccco2)CC1)c1ccc(F)cc1	75.8*	-2.0	-0.5	-24.3	4.0	15.1	1.8
Cc1ccc(-c2csc3nnc(SCC(=O)N4CCN(Cc5ccccc5)CC4)n23)cc1	-0.2	-4.0	-5.0	-36.2	2.4	11.5	/
CSc1nc2ccc(Nc3nc(N4CCOCC4)nc(N4CCOCC4)n3)cc2s1	84.1*	-2.0	0.9	-0.3	-7.6	20.4	1.8
COc1cc2c(cc1OC)CN(C1CCCN(Cc3cc(Cl)ccc3O)C1)CC2 (stereo not given)	/	/	/	/	4.5	/	/
O=C(O)c1cc(O)ccc1NC(=O)C(c1ccccc1)c1ccccc1	/	/	/	/	3.1	/	/
Cc1ccc(C(=O)NCCCNC(=O)COc2ccc(Cl)cc2)cn1	/	/	/	/	1.7	/	/
C(=N\Nc1ncnc2sc3c(c12)CCC3)/c1cccs1	81.1*	-1.0	-14.3	-85.1	-6.2	-46.9	40.5
SMILES	zVAD death inh	Bim-Mcl-1	TNF necrop inh	Mcl1 Bid PPI	MCL1-BIM inh	Mcl1 Noxa PPI	zVAD necrop conf
COc1ccc(C(=O)NC(=S)N2CCN(c3ccccc3OC)CC2)cc1OC	/	/	/	/	-0.1	/	/
Cc1cnc(NC(=O)Nc2ccc(Cl)cc2)s1	78.3*	0.0	-15.0	-7.7	6.3	19.0	0.4
O=C(COC(=O)c1ccc(O)cc1)Nc1ccc(OC(F)F)cc1	76.7*	-4.0	1.7	-6.4	3.3	2.0	35.9
O=C(Nc1nccs1)c1cccc(NC(=O)C(F)(F)F)c1	97.0*	/	15.1	-14.2	4.9	12.4	46.6
COc1ccc(CCNC(=O)c2nn(C)c3c2CS(=O)(=O)c2ccccc2-3)cc1OC	/	/	/	/	3.5	/	/
COc1ccc(-c2nc(N3CCOCC3)nc3n[nH]c(N)c23)cc1	75.4*	-4.0	-5.7	-8.7	-2.8	-0.6	42.6
COc1cc(Cl)c(C)cc1NC(=O)COC(=O)C1=COCCO1	/	/	/	/	3.5	/	/
Cc1ccccc1C(=O)NC(=S)Nc1ccc2[nH]c(=O)[nH]c2c1	75.7*	-1.0	0.2	-55.8	13.2	8.0	3.0
Cc1cccc(C(=O)NCc2nnc(SCC(=O)Nc3nncs3)n2C)c1	/	/	/	/	-3.6	/	/
COc1ccc(N2CCN(C(=O)CCc3nnc4ccc(N5CCOCC5)nn34)CC2)cc1	/	/	/	/	-1.5	/	/
Nc1nnnn1/N=C/C(Br)=C/c1ccccc1	116.0*	0.0	-17.3	-1.1	-1.8	-9.2	101.8*
Oc1ccccc1N=Cc1c(O)ccc2oc3c(c12)CCCC3	75.2*	/	-21.8	-9.1	15.1	29.3	2.2
CCOc1cc(/C=C2/SC(=S)NC2=O)ccc1OC(=O)c1ccco1	78.5*	-6.0	3.2	-3.8	6.9	57.1*	1.7
O=C(CSc1nnc(-c2ccncc2)o1)N1CCCCCC1	76.0*	10.0	0.0	-9.7	/	7.7	0.4
CCCCCCC(CC(=O)NCc1cccnc1)CC(=O)NCc1cccnc1	/	/	/	/	-6.4	/	/
CS(=O)(=O)c1ccc2nc(NC(=O)CS(=O)(=O)Cc3ccccc3)sc2c1	4.2	0.0	1.9	1.7	5.4	6.1	/
CN(C)CCNC(=O)c1cc2c(=O)n(C)c3ccccc3c2n1C	59.0	-1.0	3.2	3.6	8.0	40.5	/
CC(=O)Nc1cc(NC(C)=O)cc(C(=O)OCC(=O)c2ccc3c(c2)OCO3)c1	/	/	/	/	-10.3	/	/
O=C(c1ccco1)N1CCCC(c2nc3c(nnn3Cc3ccc(F)cc3)c(=O)[nH]2)C1 (stereo not given)	/	/	/	/	-3.3	/	/
Cc1[nH]nc2c1C(c1c[nH]c3ccccc13)C(C#N)=C(N)O2 (stereo not given)	76.6*	/	-4.7	-76.2	4.5	8.4	36.6
COCCN(CC(=O)Nc1cccc(C)c1C)C(=O)CN1C(=O)NC2(CCCCC2)C1=O	/	/	/	/	-8.2	/	/
